# Values without a mark were called inactive. How the calls were made is not given here.
# Target: Pantothenate synthetase (Mycobacterium tuberculosis (strain ATCC 25618 / H37Rv)) (UniProt P9WIL5)
# Test: Recombinant Mtb pantothenate synthetase (PanC) inhibitors, coupled enzyme, confirmatory (AID 375);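 further: 0% = full reaction with vehicle and 100% = no enzyme background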
# Conditions: coupled enzyme assay; at 10 µM, hits give high values
# Sequence of Pantothenate synthetase (Mycobacterium tuberculosis (strain ATCC 25618 / H37Rv)) (P9WIL5 whole entry, looked up): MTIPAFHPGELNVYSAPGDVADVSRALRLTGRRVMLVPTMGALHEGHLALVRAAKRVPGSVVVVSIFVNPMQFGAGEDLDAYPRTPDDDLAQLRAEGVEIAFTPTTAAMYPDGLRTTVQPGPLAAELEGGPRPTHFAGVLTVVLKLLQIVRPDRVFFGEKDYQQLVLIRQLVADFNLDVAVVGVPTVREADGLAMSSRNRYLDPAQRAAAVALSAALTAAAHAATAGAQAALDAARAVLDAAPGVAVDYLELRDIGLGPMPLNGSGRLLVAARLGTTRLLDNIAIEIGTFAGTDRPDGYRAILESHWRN
row,SMILES,inhibition [%]
1,CC1(C)CC(=O)C=C(NCc2ccncc2)C1,0
2,Cc1ccc(S(=O)(=O)CC(=O)N2CCCCCC2)cc1,0
3,O=C(CCCN1C(=O)c2ccccc2C1=O)NCc1cccnc1,3
4,O=C(CSc1ncnc2nc[nH]c12)c1ccc(Cl)cc1,1
5,Cc1nc(NC2=NCN(CCCN3CCOCC3)CN2)nc2c(C)cccc12,0
6,COc1ccccc1N1CCN(C(=O)C2CCN(S(=O)(=O)c3ccc(F)cc3)CC2)CC1,0
7,COc1ccc(-c2noc(CCC(=O)Nc3nc4ccccc4s3)n2)cc1,0
8,CCOc1nc(-c2ccccc2)ccc1-c1noc(-c2ccc(OC)c(OC)c2)n1,4
9,O=C(O)CCCCCNc1nc(=S)[nH]c2ccccc12,0
10,COc1ccc(Cl)cc1S(=O)(=O)n1cnc2ccccc21,1
11,Cc1ccc2nc(C3CCN(CC(=O)N4CCCCCC4)CC3)[nH]c2c1,0
12,COc1ccccc1-c1nc(C#N)c(N2CCN(c3ccccc3)CC2)o1,0
13,Cc1ccc(S(=O)(=O)N2CCC(C(=O)N3CCN(Cc4ccccc4)CC3)CC2)cc1,0
14,Cc1ccc2oc(=O)c3cnn(CC(=O)NCCC(C)C)c3c2c1,0
15,C/C(=N\O)C(=O)C(CN1CCCCC1)CN1CCCCC1,0
16,CCOC(=O)c1cc(-c2ccc3c(c2)OCO3)nc2onc(C)c12,0
17,Cc1cnn(C(=S)NCc2ccco2)c1,0
18,CCCC(=O)N1CCN(c2ccc(NC(=O)c3ccc(Br)o3)cc2)CC1,3
